Only some compounds are listed: those with a hit (about 13% of all), similar ones and a draw of the others.
WT yeast gro inh: growth inhibition of WT yeast, mitochondrial fusion screen. mitochondrial fusion phenotypic screen, WT strain. inhibition, % at 10 µM. hit rate 2.1% among 190,000; in the data active = inhibition above about 58%; tested in S. cerevisiae
CHOP inhibitor: CHOP inhibition in unfolded protein response; AID 2732; inhibition, % at 10 µM; CHO-K1 CHOP-promoter luciferase, tunicamycin-induced, 15-18 h; hit rate 3.8% among 220,000;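 active = compounds that reduced the stress-induced luciferase reporter signal by more than about 70% of percent inhibition, limit read from the data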;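 note: 0% = tunicamycin plus vehicle and 100% = wells without tunicamycin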
RAM network inh: blocks the yeast RAM network | hit rate 1.8% among 190,000 | inhibition, % at 50 µM | AID 868 | S. cerevisiae dse1pr::URA3 reporter, 5-FOA growth OD615, 2 d; analog-sensitive cbk1-as2 kinase mutant strain;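 active = inhibition above a set limit, 3 SD over mean compound inhibition, cut at about 8.4% in these data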;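 note: 0% = DMSO-only wells with no growth and 100% = 10 µM 1-NA-PP1 full growth; inhibition rescues growth on 5-FOA so higher OD means more RAM inhibition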
Lmaj promast: inhibitors of Leishmania major promastigote growth | Leishmania major promastigotes, resazurin fluorescence viability | hit rate 9% among 200,000 | inhibition, % at 10 µM; in the data active = inhibition above about 50%;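 note: promastigotes grown with compound for 44 hours at 28 °C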
CHOP inh conf: confirmation of CHOP induction inhibitors | shares compounds with CHOP inhibitor | CHO-CHOP promoter luciferase reporter, tunicamycin-induced, luminescence | inhibition, % at 10 µM | hit rate 45% among 2,100;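 active = mean of three repeat readings of reporter signal inhibition above a set limit, cut at about 70% in these data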;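 note: 0% = tunicamycin plus vehicle and 100% = wells lacking tunicamycin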
An asterisk follows results filed as active; / = no result shown.

SMILES	WT yeast gro inh	CHOP inhibitor	RAM network inh	Lmaj promast	CHOP inh conf
COc1cc(/C=C2\COC/C(=C\c3cc(OC)c(OC)c(OC)c3)C2=O)cc(OC)c1OC	/	105.8*	/	/	111.2*
O=C(c1ccc(COc2ccc3ccccc3c2)o1)N1N=C(C(F)F)CC1(O)C(F)F (stereo unspecified)	7.5	111.4*	5.6	1.7	55.5
Cc1ccc(S(=O)(=O)N2CCN(C(=O)C3CCN(C(=O)c4ccccc4C)CC3)CC2)cc1C	4.4	35.6	0.2	12.2	/
COc1ccc(CNC(=O)COC(=O)c2ccc(F)c(S(=O)(=O)N3CCCCC3)c2)cc1OC	/	5.7	/	/	/
CCOC(=O)c1c(NC(=O)COC(=O)c2cc(OC)c(OC)cc2[N+](=O)[O-])sc(C)c1CC	3.4	17.3	6.3	7.1	/
Cc1cc(C)cc(OCc2ccc(C(=O)N3N=C(C(F)F)CC3(O)C(F)F)o2)c1 (stereo unspecified)	13.2	102.1*	2.0	0.8	57.3
COc1cc(OC)c(OC)cc1CN1CCN(Cc2cccn2C)CC1	-10.4	-6.0	-0.2	6.4	/
Nc1c(C(=O)Nc2ccccc2)c2nc3ccccc3nc2n1CCCN1CCOCC1	/	99.9*	/	/	39.2
Cc1cccc(Nc2ncnc(N)c2[N+](=O)[O-])n1	-12.1	28.8	0.1	-5.0	/
CCCCn1c(-c2nonc2N)nc2ccccc21	-2.6	100.1*	/	3.3	41.5
CC(=O)Nc1ccc(S(=O)(=O)Nc2cccc(-c3csc(C)n3)c2)cc1	-5.0	18.9	-0.1	3.4	/
CCc1cccc(NC(=O)c2ccc3c(=O)n4c(nc3c2)CCCCC4)c1	/	-16.8	/	/	/
Nc1ncnc2c1ncn2[C@@H]1O[C@H](C(=O)NC2CC2)[C@H](O)C1O (stereo partly specified)	/	-18.8	/	/	/
O=c1c2ccccc2nc(-c2ccc(F)cc2)n1NCc1ccccc1O	8.7	-8.8	4.4	6.7	/
O=c1[nH]c(=O)n(C2CCCCCC2)c(O)c1C=NCc1ccc(F)cc1	17.1	106.8*	4.2	15.5	41.2
CCCOc1ccc(C2c3c(oc4ccccc4c3=O)C(=O)N2CCCN2CCOCC2)cc1 (stereo unspecified)	2.1	-5.1	0.0	6.8	/
CN(C)S(=O)(=O)c1ccc(C(=O)OCC(=O)Nc2ccccc2OC(F)F)cc1	-16.6	23.5	1.9	0.7	/
O=C(C1CCN(C2CCN(Cc3ccc4c(c3)CCO4)CC2)CC1)N1CCCC1	-14.3	33.5	0.2	-8.8	/
O=C(c1ccc(C(F)(F)F)cc1)N1CCC(=O)N(C(COCc2ccc(C(F)(F)F)cc2)Cc2ccccc2)CC1 (stereo unspecified)	44.9	24.0	5.8	24.4	/
CCOC(=O)c1[nH]c2ccc(Cl)cc2c1-c1ccccc1	-2.6	96.7*	6.4	-2.8	119.6*
Cc1noc(C)c1-c1nnc(-c2ccc(C(F)(F)F)cc2)o1	/	3.6	/	/	/
O=C(O)c1ccccc1-n1c2ccccc2c2ccccc21	/	17.0	/	/	/
COc1ccc2cc(C)c3nnc(SCC(=O)Nc4nc(-c5ccc(F)cc5)cs4)n3c2c1	9.3	105.1*	4.1	-1.8	6.7
O=C1C(=O)c2ccc(-c3ccccc3)cc2-c2ccccc21	78.0	109.3*	3.0	99.9*	140.3*
Cc1ccc(C)c(OCc2ccc(C(=O)N3N=C(C(F)F)CC3(O)C(F)F)o2)c1 (stereo unspecified)	16.2	108.2*	6.3	-3.5	119.7*
SMILES	WT yeast gro inh	CHOP inhibitor	RAM network inh	Lmaj promast	CHOP inh conf
CC(NC(=O)OC(C)(C)C)C(=O)NC(CCC(=O)OCc1ccccc1)C(N)=O (stereo unspecified)	8.6	-2.6	0.1	-1.4	/
O=c1[nH]c(NCCO)nc2c1C1(CCCCC1)Cc1ccccc1-2	/	98.6*	7.0	8.0	13.1
CC(C)N=c1scc(-c2ccco2)n1/N=C/c1ccc(O)c(O)c1	5.6	99.5*	-1.2	99.4*	-17.4
CCCc1cc(C(=O)N(C2CCCCC2)C2CCCCC2)no1	41.5	99.5*	0.3	9.2	89.0*
O=[N+]([O-])c1ccc(N/N=C/c2c[nH]c3ccccc23)c(S(=O)(=O)Nc2ccc(Cl)cc2)c1	95.0*	106.4*	8.1	24.2	60.6
COc1ccc(CNC(=S)N/N=C(\C)c2ccc(OC)cc2)cc1	/	-10.7	/	/	/
CCOC(=O)Cn1nnnc1CN(Cc1cccs1)Cc1cc2cc(C)ccc2[nH]c1=O	1.4	10.2	2.3	1.5	/
COc1cc(OC)cc(C(=O)N[C@H](C(=O)Nc2cccc(S(=O)(=O)N3CCCC3)c2)C(C)C)c1	/	13.8	/	/	/
Cc1ccc(/C=C2/NC(=O)N(c3ccccc3)C2=O)o1	3.1	8.1	0.4	0.1	/
N#C/C(=C\c1cn(-c2ccccc2)nc1-c1ccccc1)S(=O)(=O)c1ccccc1	-10.8	36.5	1.8	4.7	/
c1ccc(N2CCN(c3nnnn3-c3ccccc3)CC2)cc1	17.7	26.1	2.4	15.3	/
CCOC(=O)/C=C/S(=O)(=O)c1ccc(NC(C)=O)cc1	-0.9	/	2.6	-3.7	120.6*
CCOC(=O)N1CCC(n2c(=S)[nH]c3cc(OCC)c(OCC)cc3c2=O)CC1	14.3	101.0*	2.3	-3.7	98.0*
O=S(=O)(/N=C(/Sc1ccccc1)c1ccccc1)c1ccccc1	9.2	111.8*	2.9	-4.3	60.4
N#CC(c1ccccc1O)N1N=C(c2ccccc2)CC1c1ccccc1 (stereo unspecified)	/	97.1*	/	/	26.1
CCOC(=O)C1=C(N)c2ccccc2CC1C(C)C (stereo unspecified)	27.3	99.6*	1.4	-1.7	13.8
CCOC(=O)c1c(N2C(=O)C=CC2=O)sc(C)c1C	-10.3	109.1*	-1.3	19.8	7.1
O=C(COC(=O)COc1ccc(Cl)cc1Cl)Nc1cccnc1Cl	7.4	9.3	0.8	-4.4	/
Cc1n[nH]c(C)c1CCc1nc2c3ccccc3nc(SCC(N)=O)n2n1	-9.8	-9.2	0.3	7.3	/
CCOc1cccc(/C=C2/NC(=O)N(CC(=O)Nc3cccc(C)c3)C2=O)c1O	-4.1	103.8*	2.5	-2.6	-57.8
Fc1ccccc1N1CCN(c2nc(-c3cccs3)nc3ccccc23)CC1	18.6	-3.7	-0.6	26.2	/
Cn1cnc([N+](=O)[O-])c1S(=O)(=O)c1ccc(Cl)cc1	3.1	109.5*	4.0	26.8	115.5*
Cc1nc(NC(=O)CSc2nc3cccnc3n2Cc2ccccc2)sc1C	32.7	103.7*	4.9	3.0	91.4*
CCCCC(CC)C(=O)Oc1ccc(O)c(C(C)(C)C)c1 (stereo unspecified)	91.5*	104.0*	1.6	36.8	117.4*
ClC1(Cl)CC1Cn1cnc2ccccc21 (stereo unspecified)	5.1	25.1	4.0	0.4	/
Cc1cc(C)c2c(c1)/C(=C/C(=O)c1ccc(Br)s1)C(=O)N2	86.5*	109.8*	4.1	100.2*	53.8
O=C(CCSCc1ccc(Cl)cc1)NC1CCCC1	15.1	14.9	-0.3	0.7	/
CN(C)CC(C(=O)c1ccccc1)c1ccccc1 (stereo unspecified)	77.1*	/	1.0	100.2*	42.0

Compound activity: PubChem, several laboratories
